Key:
[1] = target: Leukocyte tyrosine kinase receptor (Homo sapiens) (UniProt P29376); details: at 1 µM;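 also: each value is the mean inhibition of LTK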
[2] = target: Tyrosine-protein kinase Lyn (Homo sapiens) (UniProt P07948); details: at 0.1 µM
[3] = target: Tyrosine-protein kinase Lyn (Homo sapiens) (UniProt P07948); details: at 1 µM
[4] = target: Tyrosine-protein kinase Lyn (Homo sapiens) (UniProt P07948); details: at 0.1 µM; remark: listed apart in the source
[5] = target: Tyrosine-protein kinase Lyn (Homo sapiens) (UniProt P07948); details: at 1 µM; remark: listed apart in the source
[6] = target: T1, Tyrosine-protein kinase Mer (Homo sapiens) (UniProt Q12866); details: at 0.1 µM
T1 sequence (whole entry): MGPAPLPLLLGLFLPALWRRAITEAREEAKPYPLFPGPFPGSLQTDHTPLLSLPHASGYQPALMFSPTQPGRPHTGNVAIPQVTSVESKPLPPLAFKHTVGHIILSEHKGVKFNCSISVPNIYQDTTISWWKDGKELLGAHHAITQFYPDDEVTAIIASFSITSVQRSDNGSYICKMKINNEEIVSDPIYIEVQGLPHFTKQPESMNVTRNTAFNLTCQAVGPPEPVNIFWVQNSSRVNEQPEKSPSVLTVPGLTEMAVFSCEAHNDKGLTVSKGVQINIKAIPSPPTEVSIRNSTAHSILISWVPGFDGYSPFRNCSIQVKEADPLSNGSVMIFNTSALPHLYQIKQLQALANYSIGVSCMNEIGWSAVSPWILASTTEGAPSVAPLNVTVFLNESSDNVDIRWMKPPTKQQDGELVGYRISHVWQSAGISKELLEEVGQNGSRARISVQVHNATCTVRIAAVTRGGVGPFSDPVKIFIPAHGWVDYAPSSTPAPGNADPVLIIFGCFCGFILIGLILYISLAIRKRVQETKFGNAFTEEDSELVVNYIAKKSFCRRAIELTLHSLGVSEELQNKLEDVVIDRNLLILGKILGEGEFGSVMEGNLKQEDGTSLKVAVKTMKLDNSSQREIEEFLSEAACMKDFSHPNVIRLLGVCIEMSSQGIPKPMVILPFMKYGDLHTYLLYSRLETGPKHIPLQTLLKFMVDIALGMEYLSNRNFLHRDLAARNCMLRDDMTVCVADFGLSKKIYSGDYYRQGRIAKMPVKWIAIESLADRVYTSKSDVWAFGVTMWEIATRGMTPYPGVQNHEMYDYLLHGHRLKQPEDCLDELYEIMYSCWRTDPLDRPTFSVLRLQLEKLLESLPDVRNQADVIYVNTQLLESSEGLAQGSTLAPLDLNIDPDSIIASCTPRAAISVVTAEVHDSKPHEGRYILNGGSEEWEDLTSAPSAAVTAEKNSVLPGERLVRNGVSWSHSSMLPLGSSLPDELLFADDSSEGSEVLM

[7] = target: T1, Tyrosine-protein kinase Mer (Homo sapiens); details: at 1 µM
[8] = target: Hepatocyte growth factor receptor (Homo sapiens) (UniProt P08581); details: at 0.1 µM
[9] = target: Hepatocyte growth factor receptor (Homo sapiens) (UniProt P08581); details: at 1 µM
[10] = target: T2, Muscle, skeletal receptor tyrosine-protein kinase (Homo sapiens) (UniProt O15146); details: at 0.1 µM
T2 sequence (whole entry): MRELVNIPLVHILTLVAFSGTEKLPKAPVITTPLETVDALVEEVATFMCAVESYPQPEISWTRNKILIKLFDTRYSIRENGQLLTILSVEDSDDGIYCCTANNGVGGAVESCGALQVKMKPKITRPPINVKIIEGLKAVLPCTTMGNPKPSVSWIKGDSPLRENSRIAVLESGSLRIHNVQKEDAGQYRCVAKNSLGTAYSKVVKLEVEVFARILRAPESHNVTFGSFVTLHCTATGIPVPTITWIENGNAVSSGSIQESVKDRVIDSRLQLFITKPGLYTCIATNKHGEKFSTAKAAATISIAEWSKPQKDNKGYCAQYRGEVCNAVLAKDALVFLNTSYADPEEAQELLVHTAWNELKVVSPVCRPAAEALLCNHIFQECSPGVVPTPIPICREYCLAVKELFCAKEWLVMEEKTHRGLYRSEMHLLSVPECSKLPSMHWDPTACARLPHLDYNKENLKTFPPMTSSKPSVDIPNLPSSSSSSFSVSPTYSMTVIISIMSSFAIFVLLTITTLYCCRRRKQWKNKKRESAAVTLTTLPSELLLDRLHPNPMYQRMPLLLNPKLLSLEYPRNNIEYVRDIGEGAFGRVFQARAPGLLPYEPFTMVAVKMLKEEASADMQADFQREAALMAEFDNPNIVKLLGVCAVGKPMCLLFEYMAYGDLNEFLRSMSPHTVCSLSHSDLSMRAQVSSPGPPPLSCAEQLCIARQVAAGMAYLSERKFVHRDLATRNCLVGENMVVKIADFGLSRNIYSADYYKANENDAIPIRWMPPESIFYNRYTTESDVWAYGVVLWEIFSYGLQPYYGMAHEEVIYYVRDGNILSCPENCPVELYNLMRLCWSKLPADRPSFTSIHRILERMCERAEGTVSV

[11] = target: T2, Muscle, skeletal receptor tyrosine-protein kinase (Homo sapiens); details: at 1 µM
[12] = target: Platelet-derived growth factor receptor alpha (Homo sapiens) (UniProt P16234); details: at 0.1 µM
[13] = target: Platelet-derived growth factor receptor alpha (Homo sapiens) (UniProt P16234); details: at 1 µM
[14] = tested on: Platelet-derived growth factor receptor alpha (Homo sapiens), P16234 [D842V]; details: at 0.1 µM
[15] = tested on: Platelet-derived growth factor receptor alpha (Homo sapiens), P16234 [D842V]; details: at 1 µM
[16] = tested on: Platelet-derived growth factor receptor alpha (Homo sapiens), P16234 [T674I]; details: at 0.1 µM
[17] = tested on: Platelet-derived growth factor receptor alpha (Homo sapiens), P16234 [T674I]; details: at 1 µM
[18] = tested on: Platelet-derived growth factor receptor alpha (Homo sapiens), P16234 [V561D]; details: at 0.1 µM
[19] = tested on: Platelet-derived growth factor receptor alpha (Homo sapiens), P16234 [V561D]; details: at 1 µM
[20] = target: Platelet-derived growth factor receptor beta (Homo sapiens) (UniProt P09619); details: at 0.1 µM;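 also: reported value is the mean percent inhibition of the kinase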
Chain of Platelet-derived growth factor receptor beta (Homo sapiens) (P09619 whole entry): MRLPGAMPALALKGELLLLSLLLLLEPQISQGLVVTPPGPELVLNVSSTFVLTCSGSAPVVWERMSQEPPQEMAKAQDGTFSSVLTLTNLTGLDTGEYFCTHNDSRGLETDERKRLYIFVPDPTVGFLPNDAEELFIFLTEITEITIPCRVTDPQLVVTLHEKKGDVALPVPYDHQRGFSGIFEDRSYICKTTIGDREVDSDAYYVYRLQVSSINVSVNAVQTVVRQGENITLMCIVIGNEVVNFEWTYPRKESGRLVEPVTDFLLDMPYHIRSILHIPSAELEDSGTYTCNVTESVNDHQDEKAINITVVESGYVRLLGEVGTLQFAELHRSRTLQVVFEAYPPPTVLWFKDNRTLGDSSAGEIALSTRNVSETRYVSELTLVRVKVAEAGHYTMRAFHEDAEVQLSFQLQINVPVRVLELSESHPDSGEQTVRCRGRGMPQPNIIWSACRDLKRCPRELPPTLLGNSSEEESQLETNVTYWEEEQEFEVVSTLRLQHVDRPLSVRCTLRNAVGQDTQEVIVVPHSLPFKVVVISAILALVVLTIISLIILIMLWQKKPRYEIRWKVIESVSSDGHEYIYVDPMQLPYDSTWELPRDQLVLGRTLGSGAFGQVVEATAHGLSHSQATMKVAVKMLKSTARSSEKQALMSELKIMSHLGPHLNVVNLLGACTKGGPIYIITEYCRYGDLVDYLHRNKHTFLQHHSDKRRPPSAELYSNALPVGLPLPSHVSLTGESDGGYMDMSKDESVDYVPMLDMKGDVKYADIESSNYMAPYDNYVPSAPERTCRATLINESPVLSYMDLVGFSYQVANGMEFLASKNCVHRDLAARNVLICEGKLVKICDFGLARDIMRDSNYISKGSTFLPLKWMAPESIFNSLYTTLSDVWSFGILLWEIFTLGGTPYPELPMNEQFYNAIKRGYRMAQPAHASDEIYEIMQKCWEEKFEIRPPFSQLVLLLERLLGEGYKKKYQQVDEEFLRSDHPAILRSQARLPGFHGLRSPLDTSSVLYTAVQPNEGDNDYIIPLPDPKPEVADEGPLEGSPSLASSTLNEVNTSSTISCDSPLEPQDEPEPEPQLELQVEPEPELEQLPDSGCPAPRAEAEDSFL

Chain of Platelet-derived growth factor receptor alpha (Homo sapiens), P16234 [D842V] (P16234 whole entry D842V): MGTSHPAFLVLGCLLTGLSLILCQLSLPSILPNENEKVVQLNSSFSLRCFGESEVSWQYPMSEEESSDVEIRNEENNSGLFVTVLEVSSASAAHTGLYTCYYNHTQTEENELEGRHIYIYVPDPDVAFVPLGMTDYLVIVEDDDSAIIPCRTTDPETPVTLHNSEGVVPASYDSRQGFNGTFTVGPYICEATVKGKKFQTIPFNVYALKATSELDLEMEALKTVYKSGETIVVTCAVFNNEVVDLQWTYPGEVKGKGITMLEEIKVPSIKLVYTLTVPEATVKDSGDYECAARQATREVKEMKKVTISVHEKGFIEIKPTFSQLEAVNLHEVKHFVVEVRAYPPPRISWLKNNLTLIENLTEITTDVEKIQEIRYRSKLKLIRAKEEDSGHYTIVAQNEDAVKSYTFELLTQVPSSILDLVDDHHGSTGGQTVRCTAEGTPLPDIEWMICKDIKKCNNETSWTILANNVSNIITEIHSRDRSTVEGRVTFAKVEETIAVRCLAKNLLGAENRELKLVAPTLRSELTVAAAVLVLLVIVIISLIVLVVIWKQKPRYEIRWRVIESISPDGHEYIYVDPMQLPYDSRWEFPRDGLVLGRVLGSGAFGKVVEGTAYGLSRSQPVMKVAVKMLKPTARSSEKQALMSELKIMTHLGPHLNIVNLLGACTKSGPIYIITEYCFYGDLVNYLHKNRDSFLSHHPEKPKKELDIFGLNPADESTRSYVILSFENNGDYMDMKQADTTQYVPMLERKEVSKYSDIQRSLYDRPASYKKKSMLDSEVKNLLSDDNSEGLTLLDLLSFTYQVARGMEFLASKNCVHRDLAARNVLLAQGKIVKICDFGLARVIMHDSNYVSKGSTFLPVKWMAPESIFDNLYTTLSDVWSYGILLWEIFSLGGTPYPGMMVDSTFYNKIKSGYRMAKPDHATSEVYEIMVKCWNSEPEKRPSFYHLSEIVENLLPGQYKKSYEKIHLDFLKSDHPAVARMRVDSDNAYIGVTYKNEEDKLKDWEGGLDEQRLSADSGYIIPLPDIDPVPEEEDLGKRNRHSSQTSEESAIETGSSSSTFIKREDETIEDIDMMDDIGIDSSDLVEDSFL
Chain of Platelet-derived growth factor receptor alpha (Homo sapiens), P16234 [T674I] (P16234 whole entry T674I): as the sequence (P16234 whole entry D842V) above, with T674I, V842D counted along it
Chain of Leukocyte tyrosine kinase receptor (Homo sapiens) (P29376 whole entry): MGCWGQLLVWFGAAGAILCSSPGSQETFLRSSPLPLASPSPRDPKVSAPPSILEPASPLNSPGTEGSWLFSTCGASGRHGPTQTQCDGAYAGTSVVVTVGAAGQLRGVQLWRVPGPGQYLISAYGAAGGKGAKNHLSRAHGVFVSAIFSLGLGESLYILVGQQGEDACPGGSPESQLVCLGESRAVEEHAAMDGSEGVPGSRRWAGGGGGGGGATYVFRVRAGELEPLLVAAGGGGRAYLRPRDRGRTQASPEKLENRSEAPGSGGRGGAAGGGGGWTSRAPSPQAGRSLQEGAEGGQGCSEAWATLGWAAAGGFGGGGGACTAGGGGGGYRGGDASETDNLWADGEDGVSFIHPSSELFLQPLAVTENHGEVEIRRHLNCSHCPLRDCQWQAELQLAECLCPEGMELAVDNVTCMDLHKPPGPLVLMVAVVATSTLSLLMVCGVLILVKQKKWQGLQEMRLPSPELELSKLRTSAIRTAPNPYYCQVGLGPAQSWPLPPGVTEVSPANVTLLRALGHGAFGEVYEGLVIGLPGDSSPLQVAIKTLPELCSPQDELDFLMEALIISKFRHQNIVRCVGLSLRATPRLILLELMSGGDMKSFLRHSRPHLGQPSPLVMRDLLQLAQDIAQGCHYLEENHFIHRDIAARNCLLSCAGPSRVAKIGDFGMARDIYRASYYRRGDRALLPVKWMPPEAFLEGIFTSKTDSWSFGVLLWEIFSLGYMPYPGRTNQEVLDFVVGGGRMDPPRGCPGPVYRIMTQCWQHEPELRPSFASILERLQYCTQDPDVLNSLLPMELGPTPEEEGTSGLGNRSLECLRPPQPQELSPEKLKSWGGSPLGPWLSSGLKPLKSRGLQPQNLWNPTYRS
Chain of Tyrosine-protein kinase Lyn (Homo sapiens) (P07948 2-512 limits assumed): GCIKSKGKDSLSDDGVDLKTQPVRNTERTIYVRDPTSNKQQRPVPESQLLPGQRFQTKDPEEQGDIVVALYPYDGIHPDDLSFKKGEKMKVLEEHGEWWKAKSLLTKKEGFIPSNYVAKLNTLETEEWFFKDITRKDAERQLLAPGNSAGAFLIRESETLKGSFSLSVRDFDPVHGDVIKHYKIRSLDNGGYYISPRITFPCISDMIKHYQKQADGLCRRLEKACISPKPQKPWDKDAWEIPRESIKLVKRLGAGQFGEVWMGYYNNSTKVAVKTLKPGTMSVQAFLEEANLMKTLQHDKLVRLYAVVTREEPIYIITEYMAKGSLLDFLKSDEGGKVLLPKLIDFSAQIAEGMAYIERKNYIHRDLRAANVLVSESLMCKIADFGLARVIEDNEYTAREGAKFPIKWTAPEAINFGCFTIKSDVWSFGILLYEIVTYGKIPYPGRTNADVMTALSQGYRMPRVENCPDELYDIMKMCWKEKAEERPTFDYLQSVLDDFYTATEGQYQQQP

Row | Compound | inhibition [1] [%] | inhibition [2] [%] | inhibition [3] [%] | inhibition [4] [%] | inhibition [5] [%] | inhibition [6] [%] | inhibition [7] [%] | inhibition [8] [%] | inhibition [9] [%] | inhibition [10] [%] | inhibition [11] [%] | inhibition [12] [%] | inhibition [13] [%] | inhibition [14] [%] | inhibition [15] [%] | inhibition [16] [%] | inhibition [17] [%] | inhibition [18] [%] | inhibition [19] [%] | inhibition [20] [%]
1 | NS(=O)(=O)c1ccc(N/N=C2\C(=O)Nc3ccc(Cl)cc32)cc1 | 4.81 | 4.69 | 8.22 | 1.56 | 6.78 | 1.61 | 1.21 | 7.96 | 7.49 | 4.35 | 12.6 | 13.1 | 40.6 | 4.17 | 13.1 | 11.4 | 62.9 | 17.2 | 47 | 11.1
2 | N#Cc1cccc(Nc2nccc(-c3cnn4ncccc34)n2)c1 | 12.7 | 6.49 | 31.5 | 4.82 | 22.2 | 7.85 | 46 | 6.82 | 17.3 | 5.72 | 24.6 | 16.3 | 52.5 | 10.5 | 48.8 | 15.7 | 60.5 | 23.3 | 59.9 | 27.2
3 | OCc1ccc(-c2nc(-c3ccccn3)c(-c3ccc4c(c3)OCO4)[nH]2)cc1 | 4.28 | 6.03 | 6.58 | 3.09 | 3.31 | 0.75 | 1.08 | 11.7 | 8.92 | 3.11 | 3.91 | 9.57 | 12.2 | 4.62 | 6.61 | 6.55 | 6.47 | 3.57 | 7.37 | 4.87
4 | NC(=O)c1sc(-n2cnc3ccccc32)cc1OCc1ccccc1Br | 6.11 | 4.01 | 6.01 | 1.96 | 3.34 | 1.26 | 2.98 | 3.2 | 6.5 | 3.93 | 7.28 | 6.48 | 15.4 | 4.15 | 6.85 | 2.52 | 5.25 | 5.2 | 9.55 | 4.3
5 | COC(=O)c1cncc(/C=C/c2c(C)cc(O)cc2C)c1 | 4.87 | 12.3 | 46.2 | 7.81 | 41.9 | 0.09 | 2.53 | 1.79 | 11.5 | 2.48 | 3.88 | 14.8 | 42.8 | 0.7 | 7.7 | 3.58 | 6.85 | 27 | 54.8 | 9.77
6 | CCn1c(-c2nonc2N)nc2c(C#CC(C)(C)O)nc(OCCNC)cc21 | 4.95 | 5.06 | 5.53 | 2.97 | 3.02 | 2.03 | 2.24 | 4.48 | 0.4 | 1.71 | 3.32 | 3.73 | 16.3 | 5.07 | 17.5 | 2.61 | 14.2 | 3.69 | 11.1 | 3.31
7 | COc1cccc(-n2ncc3c(N/N=C/c4ccc(C)cc4)ncnc32)c1 | 8.61 | 9.2 | 23.2 | 5.91 | 18.6 | 2.65 | 4.53 | -2.1 | 7.4 | 6.89 | 13 | 8.78 | 23.2 | 6.24 | 24.4 | 4.6 | 17.1 | 7.1 | 25.9 | 7.34
8 | CCCN1CCCC(c2ccc(Nc3nc(Nc4cc(F)ccc4C(N)=O)c4cc[nH]c4n3)c(OC)c2)C1 (stereo not given) | 95.5 | 7.48 | 7.83 | 3.89 | 4.64 | 3.05 | 14.1 | 2.96 | 20.6 | 3.6 | 12.2 | 10.1 | 38.3 | 8.12 | 39.9 | 5.49 | 8.24 | 6.86 | 33.1 | 6.16
9 | COC(=O)c1ccc2c(c1)C(=Cc1cc(Br)c(O)c(Br)c1)C(=O)N2 | 34 | 3.81 | 17.1 | 2.84 | 12.9 | 1.09 | 2.17 | 2.4 | 8.25 | 3 | 8.06 | 5.39 | 16.1 | 2.33 | 12.2 | 1.96 | 3.91 | 4.32 | 12.3 | 1.55
10 | CN(C)CCCn1c(-c2nonc2N)nc2cnccc21 | 2.08 | 4.87 | 6.51 | 3.03 | 2.22 | 2.17 | 1.41 | 6.53 | 5.18 | -0.43 | 4.01 | 6.93 | 8.22 | 2.47 | 3.67 | 4.13 | 7.54 | 1.59 | 4.37 | 5.05
11 | Cc1ccc2c(c1)/C(=N/Nc1ccc(S(N)(=O)=O)cc1)C(=O)N2 | 1 | 0.12 | 4.93 | 0.75 | 4.77 | -1.4 | 1.27 | 1.07 | 4.08 | 2.69 | 16.2 | 12.2 | 37.7 | 2.85 | 13.1 | 11.5 | 70.2 | 21.8 | 52.3 | 8.12
12 | CN(C)c1cc2c(Nc3ccc4c(cnn4Cc4ccccc4)c3)ncnc2cn1 | 3.01 | 2.67 | 13.5 | 2.82 | 10.6 | 6.16 | 40.9 | 5.12 | 0.45 | 1.76 | 1.56 | 0 | 8.21 | 0.65 | 4.51 | 3.93 | 8.69 | 0.81 | 6.19 | -1
13 | C[C@@H](Oc1cc(-n2cnc3ccc(OC[C@@H](O)CO)cc32)sc1C(N)=O)c1ccccc1Cl | 3.54 | -0.6 | 3.84 | -0.83 | 2.72 | 5.8 | 3.84 | -4.12 | -4.35 | 9.09 | 51.4 | 13.8 | 62.4 | 4.15 | 40.5 | 0.37 | 51.2 | 7.79 | 50.1 | 7.9
